# Most compounds without a hit are left out; they make up all but 9.2% or so of the library.
# SMN2 splice enh: increases expression of the SMN2 splice variant; HEK293 SMN2-luciferase splicing reporter, luminescence, 30-36 h; Potency, µM (doses to about 46.1 µM), for inactives: at the highest dose activity change, positive = activation, most hits filed as activators; hit rate 2.8% among 210,000; AID 1458; further: % of control where 0% means no effect; nearly all actives have a fitted effect of over 55% in size
#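 HEK293 cells carry an SMN2 minigene-luciferase reporter in which exon 7 inclusion puts luciferase in frame. Cells were seeded at 2000 cells/well, attached for 10-12 hours, then exposed to compounds for 30-36 hours at 37C before ONE-Glo luminescence.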
# FLuc modulator: firefly luciferase modulation, counter-screen for miR-21 project; purified FLuc, Km substrates, luminescence inhibition; Potency, µM (doses to about 57.5 µM), without a hit: at the highest dose activity change, negative = inhibition, actives largely listed as inhibitors; P08659; hit rate 6.9% among 360,000; AID 588342;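 further: plate controls were vehicle for no effect and reference inhibitor for full effect; nearly all actives have a fitted effect of over 55% in size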
# Target sequence (P08659 whole entry, looked up): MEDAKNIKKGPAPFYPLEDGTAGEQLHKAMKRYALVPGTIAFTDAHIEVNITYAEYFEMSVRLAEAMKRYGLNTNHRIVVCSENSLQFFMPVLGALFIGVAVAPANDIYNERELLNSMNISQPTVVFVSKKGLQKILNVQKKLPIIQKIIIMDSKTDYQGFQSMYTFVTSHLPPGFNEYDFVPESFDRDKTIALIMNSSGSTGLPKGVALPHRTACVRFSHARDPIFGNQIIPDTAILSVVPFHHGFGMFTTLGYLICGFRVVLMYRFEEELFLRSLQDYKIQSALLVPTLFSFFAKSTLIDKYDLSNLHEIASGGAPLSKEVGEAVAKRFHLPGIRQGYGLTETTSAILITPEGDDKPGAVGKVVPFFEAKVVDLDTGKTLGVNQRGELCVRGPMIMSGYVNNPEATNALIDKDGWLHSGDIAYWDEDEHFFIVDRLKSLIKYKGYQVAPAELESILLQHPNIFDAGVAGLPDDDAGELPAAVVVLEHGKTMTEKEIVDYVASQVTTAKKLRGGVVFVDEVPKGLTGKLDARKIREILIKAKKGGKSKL
#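 Biochemical qHTS of compounds, final roughly 60 µM downward over six points, against 10 nM purified firefly luciferase using Km concentrations of substrates (10 uM D-luciferin, 10 uM ATP) in Tris acetate pH 7.5 buffer; luminescence output.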
# NPC1 promoter act: activates the NPC1 promoter. Huh7 NPC1 promoter luciferase reporter, 24 h. Potency, µM (highest dose often 9.22 µM), for the others: at the highest dose activation, hits mostly activators. hit rate 2.4% among 320,000. AID 485313; further: % of control where 0% means no effect; nearly all actives have a fitted effect of over 60% in size
#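 Quantitative HTS used a cell-based reporter: Huh7 cells stably bearing the NPC1 promoter upstream of luciferase were treated with compounds for 24 h, and promoter activation was read as luminescence.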
# Rab9 prom act: activators of Rab9 promoter. Huh7 Rab9 promoter-luciferase reporter, luminescence, 24 h. AID 485297. hit rate 2.8% among 320,000. Potency, µM (titrated, usually from 9.22 µM), without a hit: at the highest dose activation, negative = inhibition, actives largely listed as activators; further: % of control where 0% means no effect; nearly all actives have a fitted effect of over 60% in size
#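 Luminescence from Amplite-detected luciferase (10 minutes, ambient) reports Rab9 promoter activation. Before that, stable Rab9-luciferase Huh7 cells (1500/well, reduced-serum OP-MEM I plus 10% FBS) were exposed to compound for 24 hours at 37C.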
# ELG1 genotox: inducers of genotoxicity in HEK293T ELG1-luciferase cells. HEK293T ELG1-luciferase reporter, luminescence, 16 h. Potency, µM (series often up to 46 µM), without a hit: top-dose activity change, positive = activation, actives largely listed as activators. hit rate 1.3% among 330,000. AID 504466; further: % of control where 0% means no effect; nearly all actives have a fitted effect of over 60% in size
#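 Genotoxic stress is detected as increased luminescence from luciferase-tagged ELG1 in HEK293T cells, measured with ONE-Glo after a 16 hr treatment at 37 °C.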
# ELG1 DNA repair: ELG1-dependent DNA repair inhibition; HEK293T ELG1-luciferase reporter, luminescence, 16 h; DNA damage induced by 5-fluorouridine; hit rate 2.3% among 330,000; Potency, µM (titrated, usually from 46.1 µM), without a hit: at the highest dose activity change, negative = inhibition, usual class: inhibitors; AID 504467; further: on the % scale 0 is the no-effect control and ±100 the full control effect; nearly all actives have a fitted effect of over 55% in size
#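 Cells (2,000 per well) received 5-fluorouridine plus test compound or DMSO and were incubated 16 hr at 37 °C, 5% CO2. Luciferase activity was read by luminescence 30 min after ONE-Glo addition; signal suppression marked inhibition of damage-induced ELG1 function.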
# Numbers without * were called inactive; ? = inconclusive; / = no result given; [ ] = another dose, or the depositor's remark. The call rests on the fitted dose curve; in most records, active means well fitted curve in the direction sought with a large enough effect; inconclusive means small, poorly fitted or top-dose-only effect, or another doubt; inactive means no such curve, though single readings can be large; an effect the other way counts as inactive or inconclusive. Potency means the concentration at half of the fitted maximal effect.
SMILES,SMN2 splice enh,FLuc modulator,NPC1 promoter act,Rab9 prom act,ELG1 genotox,ELG1 DNA repair
COc1cc(C)ccc1OCCOc1cc(C)ccc1Cl,/,13.5µM*,4.4%,-4.1%,-1.8%,3.5%
O=C(/C=C/c1ccc2c(c1)OCO2)c1ccco1,2.5%,2.13µM*,25.9%,?,?,?
COc1ccc(/C=N/NC(=O)c2ccc(F)cc2)cc1CN1CCc2cc(OC)c(OC)cc2C1C (stereo unspecified),3.2%,-10.2%,-12.7%,2.2%,-8.2%,20.6µM*
COc1ccc(Nc2nc(N)nc(CSc3nc(C)cc(C)n3)n2)cc1,/,-19.7%,-4.8%,-8.7%,8.8%,-1.7%
COc1cccc(C(=O)N(C)C(C)c2nc3ccccc3s2)c1 (stereo unspecified),/,-1.2%,-0.8%,0.2%,-12.1%,-6.7%
COc1ccc2[nH]c(=O)c(CN(Cc3ccco3)C(c3nnnn3Cc3ccccc3)C(C)C)cc2c1 (stereo unspecified),-21.7%,0.4%,0.6%,-4.8%,-26.8%,?
CCc1ccc(CNC(=O)CCCN2C(=O)c3cccnc3Oc3ccc(Cl)cc32)cc1,/,-3.2%,/,/,/,/
Cc1ccccc1Cn1c(C)c(CNCc2ccccc2)c(C(=O)O)c1C,5.9%,-11.6%,/,/,/,/
O=S(=O)(/N=C(/Nc1cccnc1Cl)c1ccccc1)c1ccccc1,/,/,/,/,0.6%,0.1%
COc1ccc(NC(=O)c2sc3nc(N4CCCC4)c4c(c3c2N)CC(C)(C)OC4)cc1,/,-1.7%,-10.8%,-5.2%,0.7%,5.8µM*
CN=c1c([N+](=O)[O-])nn(-c2ccc3c(c2)OCCO3)n1O,-9.6%,-13.8%,20.0%,?,?,?
CCC(=O)Nc1cccc(-c2nc3ccc(C)cc3o2)c1,/,2.39µM*,2.82µM*,4.47µM*,?,?
CCOc1ccccc1Nc1ncnc2ccc(Br)cc12,/,-0.8%,5.9%,5.7%,-5.9%,0.2%
Cc1ccc(NC(=O)N/C=C/c2ccco2)cc1C,-3.2%,10.7µM*,27.3%,18.0%,-0.5%,?
CN1CCN(C(=S)c2ccc(-c3cc(Cl)ccc3Cl)o2)CC1,/,16.9µM*,3.0%,1.6%,-0.7%,15.8%
C/C(=N\NC(=O)c1ccc(N/N=C(\C)c2ccc(O)cc2)cc1)c1ccc(O)cc1,/,4.78µM*,?,?,0.2%,8.2µM*
COc1ccc(C)cc1NC(=O)c1ccccc1NS(=O)(=O)c1cccc2cccnc12,-9.3%,2.1%,-0.3%,1.7%,0.3%,-21.5%
Cc1ccc2nc(-c3cccc(NC(=O)c4ccc5c(c4)OCCO5)c3)oc2c1,-12.9%,9.53µM*,11.2%,4.6%,12.2%,?
O=C(CCN=C1NS(=O)(=O)c2ccccc21)Nc1ccc(F)cc1Cl,/,/,/,/,-0.1%,0.0%
COc1ccc(-c2noc(CN(C(=O)c3ccc(C)cc3C)C(C)C)n2)cc1,-21.1%,-0.5%,/,/,/,/
O=C(COc1ccccc1)N(Cc1cccs1)C1CCS(=O)(=O)C1 (stereo unspecified),/,-0.3%,1.4%,1.0%,-0.1%,0.0%
Nc1ccc(C(=O)Oc2ccc([N+](=O)[O-])cc2)cc1,/,3.38µM*,5.0%,14.4%,?,?
COc1ccc(/C=C2/SC(=S)N(CCCC(=O)Nc3cccc(O)c3)C2=O)cc1,/,13.5µM*,-4.4%,-6.6%,6.1%,-17.4%
COc1ccc(C(=O)O/N=C(\N)c2ccccn2)cc1,/,0.0953µM*,0.112µM*,0.398µM*,?,?
CC(=NC1CCCC1)c1c(C)[nH]n(-c2nc3ccccc3s2)c1=O,?,3.38µM*,?,?,?,?
SMILES,SMN2 splice enh,FLuc modulator,NPC1 promoter act,Rab9 prom act,ELG1 genotox,ELG1 DNA repair
O=C(Nc1cccc(-c2nc3ccccc3o2)c1)c1ccc(-c2ccc(Br)cc2)o1,-3.2%,?,/,/,/,/
CCOC(=O)N/N=C/c1cc(C)n(-c2ccccc2)c1C,-14.6%[1.84 µM],10.7µM*,24.4%,?,?,?
O=C(N/N=C/c1ccc(O)cc1)c1ccncc1,/,-19.6%,-1.2%,-3.0%[1.84 µM],-0.8%,1.9%
C/C(=N/N=C/c1ccc(N(C)C)cc1)c1ccccc1,0.501µM*,0.169µM*,0.282µM*,0.112µM*,0.366µM*,?
O=C(c1ccc(F)cc1)N1CCC(c2ccccc2)C1 (stereo unspecified),/,?,4.47µM*,?,?,?
Cc1ccc(Nc2cc(C)c(O)c(C)c2)cc1,/,?,15.1%,11.1%,?,?
c1ccc(-c2nnnn2-c2ccccc2)cc1,/,0.9%,0.4%,2.9%,-0.3%,4.5%
O=C(CNC(=O)C(c1ccccc1)c1ccccc1)OCC(=O)c1cccs1,9.4%,-0.8%,-2.1%,-1.5%,1.3%,14.2%
O=C(NCc1cccnc1)c1cc(-c2cccs2)on1,-0.3%,?,?,?,9.9%,?
CC(C)(C)c1ccc(C(=O)CC(=O)c2cc(Cl)ccc2O)cc1,-87.9%,-4.8%,22.6%,-2.0%,?,1.2%
C#CCNC(=O)/C=C/c1ccc(OC)cc1,14.1µM*,21.3µM*,28.0%,?,?,?
Cc1ccccc1N(Cc1cc(=O)[nH]c2ccccc12)C(=O)CCl,/,-1.0%,-12.6%,2.9%,-7.9%,10.3µM*
COc1ccc(CCNC(=O)c2ccc(CN3CCOCC3)cc2)cc1,-14.8%,?,12.4%,-2.6%,0.6%,-11.2%
Cc1cc(OCC(O)CNC(C)(C)C)ccc1Cl (stereo unspecified),11.8%,1.0%,0.3%,-0.7%,-5.9%,13.4%
CC(Sc1nnnn1C)C(=O)NC1CCCC1 (stereo unspecified),/,/,/,/,2.6%,12.0%
COC(=O)CNC(=O)C1(C)C=CC2(CCCCC2)N1C(=O)OC (stereo unspecified),-16.3%,/,/,/,/,/
Cc1ccc(Cl)c2c1=NC(=O)C=2c1[nH]c(=S)[nH]c1O,28.9%,19µM*,1.5%,-1.2%,-8.5%,-4.9%
CCOC(=O)c1cc(CC)sc1NC(=O)COc1ccccc1C,-6.3%,-2.3%,/,/,/,/
O=C(COc1ccccc1)Nc1ccc(Cl)cc1Cl,/,6.01µM*,?,2.24µM*,?,?
CCCn1c(=O)c(C(=O)NCCc2ccc(OC)cc2)c(O)c2ccccc21,/,7.5%,2.7%,1.1%,-16.8%,-11.7%
O=C(NCCc1ccccc1)C1=COCCO1,/,16.9µM*,2.51µM*,3.16µM*,?,?
Cc1cccn2cc(-c3ccccc3)nc12,11.2µM*,3.01µM*,1.58µM*,1.78µM*,?,?
C=CCn1c(C)csc1=Nc1ccc(C(C)=O)cc1,-17.4%,19µM*,?,?,?,?
CNS(=O)(=O)c1ccc2c3c(cccc13)C(=O)N2C,/,0.4%,-4.2%,2.9%,18.1%,?

# Assay outcomes (PubChem BioAssay)
